# Assay results: the supplement of paper PMC11417369
# The full ranking holds about 25,000 sequences; the median of “ln(normalized median fluorescence intensity)” is about 9.3, and the highest 2% start at about 10. The sample holds the highest values, similar sequences and a random draw of the others, so the mix is not that of the screen.
# Test system: PF3D7_0420300 AP2 domain 1 (GST-tagged)
# Test: gcPBM binding intensity (ln(normalized median fluorescence intensity)); higher = stronger DNA binding
# Procedure, shortened: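 Binding intensity values are the highest Masliner-normalised natural-log median intensity among replicate spots of either probe orientation. The binding step lasted 1 h in 1× PBS with 1% milk, 0.2 mg/ml BSA, 0.5% salmon testes DNA and 0.03% Triton X-100, using GST-tagged P. falciparum DNA-binding domains expressed in E. coli on an Agilent 4 × 180k array of primer-extended double-stranded 36-bp intergenic genomic probes plus negative controls. Alexa488 anti-GST antibody and a 488 nm scan detected bound protein.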
row,Sequence,gcPBM binding intensity (ln)
1,TATACCTATAAATACACACACATATAAATAAATATA [CACACA_site6153],9.99
2,AAAAAAAAAAAAAATACACACACACCGATATATATA [CACACA_site8142],10.1
3,AATATATATATACATACATGCATACATATATATATA [TGCATGCA_site784],9.24
4,ATAGTATACAGACACACACACACACCGATATATATA [CACACA_site8511],10.3
5,TATATACACGCACATACACACAAATAAAAAAACACC [CACACA_site7578],9.93
6,TGTAATAATCTTCATTTCTTTTTTTTTTTTTTTTGT [CACACA_negctrl_site1388],8.96
7,TATAAATATAAATACACACACATATATATTATATAT [CACACA_site4496],9.85
8,TATATACATAAACACACACACACATATATATATATA [CACACA_site8707],10.1
9,GTATTCTACAGACACATACACACATATATATATATA [CACACA_site3427],9.7
10,CACCCACACCAACACACACACATATATATATATATA [CACACA_site362],10.1
11,ACATCAAGCAGACACACACACACACCCACCCACCCA [CACACA_site8012],10.4
12,AAGTGCATATTATTCACACATAATAATTGTATACCT [CACACA_site5965],9.34
13,CATAATATGACATACACACACAAAAAAAAAAAAATA [CACACA_site1285],9.91
14,TATTATTCTACTATTATATTCTATATTATTTATAGT [CACACA_negctrl_site499],9.37
15,TCATAGTATAAACACACACACACACCCATATATATA [CACACA_site8512],10.3
16,TTATAAAAAAAAATAACACACAGACATAAGAATAAA [CACACA_site9383],9.95
17,CCATTTTTTTTATACGCACACGTCATACTTTTAAAA [CACACA_site4988],9.46
18,AATAAAATAAAATACACACATACATACATACAAATG [CACACA_site2438],10.2
19,ATAACATATATATATACACACACATATATATATGAA [CACACA_site7983],9.79
20,ATTAATAAATAAATGACACACACACCCACAAAAAAA [CACACA_site8839],9.97
21,AAAAAAATAACAAAAGTGCATTTTTATGAGTTATCT,9.2
22,CTATACAATAAAAATTGTACATACATATATGTTATA [XGTACX_site5309],9.17
23,TAAAGGCAAACAAACACACACACATATATACCTATA [CACACA_site7078],9.91

row,Sequence,gcPBM binding intensity (ln)
1,TTTTGTCTTATATGTTGTACAACGTAAACAAAAAAA [XGTACX_site4412],8.84
2,CAAAATAATATATATACACACACACCGATATATATA [CACACA_site8082],10.2
3,CATATAAAAATATGCACACACAGGAATACAAACATA [CACACA_site684],10.2
4,TTAAGATAGCAAATATGTACACATTTGTAAAATAAA [XGTACX_site4837],9.25
5,AAATTTGGCAAACACACACACACACCCACACCCACA [CACACA_site8095],10.2
6,CACGCACGCAGACACACACACACACGCACATATATA [CACACA_site6303],10.3
7,CTTATATTAAAACACACACACGCACAAAACAGAAAT [CACACA_site1462],10.2
8,CTAAAATACAGACACACACACACATATATATATATA [CACACA_site4150],9.93
9,ACCATATAAATAAACACACACACACCCATATATATA [CACACA_site2321],10.2
10,AAAACAAACGGACACACACACATATATATATATATA [CACACA_site5924],9.97
11,AAAAAAAAAAAAAAAACACACATACACGCACGCACA [CACACA_site7569],9.72
12,ATTTACATAATAAAATGTACATTTATAAATATTATA [XGTACX_site1901],9.13
13,AAATATAAAAAATATACACACATATATAATATATAT [CACACA_site2963],9.55
14,CACTAAAATGGACACACACACACACCGATATATATA [CACACA_site6139],10.2
15,TAATTTTTTTAAGAGAGTACATGACTCAACAGTTTA [XGTACX_site3103],8.76
16,CATATATTATTATATGCACACATGAAAATATACAAA [CACACA_site2795],9.49
17,GTTAATATACATAAACGTACAGAATTATTATGAGTT [XGTACX_site5185],9.13
18,TGAATTCGTCAAAAGCGTACATATAATATCTTCTTG [XGTACX_site8842],9.19
19,TTTTACTTAAAACACACACACACAAAAAAAAAAAAA [CACACA_site947],9.96
20,GTAGAAAGAAAAATTAGTACTTAAATATTATAAAAA [XGTACX_site8458],9.11
21,GACAATTATATGTAGGTGCATATACAAATTTTTTAA,9.11
22,AGTATTCACTTAATATGTACATATTTATTATAAGAG [XGTACX_site3434],9.11
23,AAAAAAAAAAGACACACACACACAAATACATACACA [CACACA_site6472],10.1

row,Sequence,gcPBM binding intensity (ln)
1,TACCCACTAAAATACACACACACACCCACATATATA [CACACA_site6141],10.2
2,TAAATAAATACATACACACACATACCTATATTTATA [CACACA_site7466],9.93
3,ATTATGTGCCAATACACACACACATATATATATATA [CACACA_site468],9.9
4,AAAAAAAAAAAACACACACACACACCCACAAAATAT [CACACA_site1447],10.2
5,AATATATATATATATACACACACACCGATATATATA [CACACA_site8158],10.1
6,ACATTTATATATAATTGTACCCTACATTCTCTTTTT [XGTACX_site189],9.5
7,ATCAAGCACGGACACACACACACACCCAGACCCCCA [CACACA_site4360],10.1
8,AAAAAACAGACATACACACACACACGGATATTTATA [CACACA_site7570],10.3
9,ATTTACATTCACTTATGTACTTATATAATTTTATTT [XGTACX_site8150],9.54
10,AAAATAAAATAAAACACAAAAAAATAAAACAAAATA [CACACA_negctrl_site16],9.8
11,TACAATCTAAAATACACACACACAAACATATATTTA [CACACA_site3702],10.2
12,AAAAAAAAAAAACACACACACACACCCATATATAAA [CACACA_site1170],10.2
13,TACATAAATTAATAGTCACACACGTATTTTTTATAT [CACACA_site8806],9.45
14,ATGCATATATTTATGTGTACATATATTTGTAGGGGG [XGTACX_site6063],10.7
15,TTTCTTATTTTTTTCACACACTAAACATTTCAAATG [CACACA_site5259],9.35
16,TATATATATTTATGCACACAAAATATATTATATAAT [CACACA_site5955],9.27
17,AAAATAATAAATAAATGTACATATATATATATATAT [XGTACX_site3078],9.1
18,GATAATTATGGACACACACACACACCCACAACTAAA [CACACA_site8824],10.3
19,ATAAAAAAAAGAAAAACACACACATATATATATATA [CACACA_site8243],9.61
20,TATATAAATTAACCAGTGCATTATTTGGAAATTATT,9.31
21,TTTTTATTTTTTTACAGTACATAAAATAAATAAATA [XGTACX_site6596],8.84
22,AATATAAAAAATAATACACACACATGGCGACAAAAT [CACACA_site8765],10.2
23,ATACAACAGATATATACACACATATAACAATAATAA [CACACA_site7560],9.93

row,Sequence,gcPBM binding intensity (ln)
1,CTATATGTATAAAGTTGTACAGTTTTTCAAAGTTAA [XGTACX_site6652],9.03
2,TAATAAATAAGACACACACACATATATATATATTAT [CACACA_site1389],10.2
3,TATTTATTAAAACACACACACACACCGACAAAATAA [CACACA_site4293],10.1
4,ATTATTAAGTTTCACAAGAACATTGTTAACAATTTT [CACACA_negctrl_site1128],9
5,CATATACATACACATACACACATACAGACATACACA [CACACA_site6919],9.83
6,TATAAGCTTTCAATGTGTACATATTATTTTATTATT [XGTACX_site3988],9.44
7,AATATGTCTTAAAAAAGTACATAAATTTTAACTTCA [XGTACX_site6670],8.84
8,GATAGAAAAAAATAATGTACACACACATATATGTTT [XGTACX_site392],9.72
9,AATAAATATATATACACACCCATATATATATATATA [CACACA_site2595],9.43
10,TTATCCTTGTAACAATGTACACATTATTTAATACTT [XGTACX_site1830],9.29
11,AATATAAACAAACACACACACATATATATATATATT [CACACA_site5592],10.1
12,ATTATATTAATTTATAGTACAATATTTATATATATG [XGTACX_site4668],9.2
13,AAAAAAAACAGACACACACACATACACATACATACA [CACACA_site2857],10.2
14,CACAAATATATACATACACACATATATACGCATATA [CACACA_site395],9.72
15,ATATATATATAATTATATAAAATATATCATATGTTA [XGTACX_negctrl_site47],9.15
16,AGCAAATCAGATAGTAGTACATTTAAATTAGACTTT [XGTACX_site4172],9.19
17,ATTACATTAATAAGAGTGCATTATATAAGTTTTATG,9.2
18,TGGGAATAAAAACACACACACACACCGATATATATA [CACACA_site5875],10.3
19,TATAAATATATATACACACACACATTAATACATATA [CACACA_site3488],10.2
20,TTTTATAATTTATCTAAAAAAAAATAAAATAAAATG [TGCATGCA_negctrl_site429],8.67
21,TTAAAATATACATAAACACACACAAAACGTTTAAGA [CACACA_site8267],9.9
22,TACAGATAAAAGTACACACACACACCGATATATATA [CACACA_site4675],10.2
23,AAATTTGGTGAAGGATGTACTTTACCTAATACTTGT [XGTACX_site4825],9.21
